Each compound was assayed on wheat germ agglutinin (Triticum aestivum), Alexa647-labelled (assay: Alexa647-WGA lectin binding to printed small molecules – biochemical, small-molecule microarray, 635/667 nm fluorescence, artefact control for SMM control-protein annotation, profiling panel (AID 1140;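 further: score merges 667 nm feature emission with signal to noise over triplicate slides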)). Details: WGA-A647 binding, 635 nm fluorescence, higher = more signal.
Work on `COCCOC(=O)N1C(=O)[C@@]2(c3ccccc31)[C@H](c1ccc(O)cc1)N1[C@H](c3ccccc3)[C@H](c3ccccc3)OC(=O)[C@H]1[C@@H]2C(=O)Nc1nc2ccccc2s1` yielded a composite z-score of 1.14.
With `C=CCOC(=O)[C@H]1[C@@H]2C(=O)O[C@@H](c3ccccc3)[C@@H](c3ccccc3)N2[C@@H](c2ccc(OCCOC(=O)[C@H]3C[C@H]4C(=O)N[C@@H](CCCCN(C)C)C(=O)N4[C@H]3c3ccc(O)cc3)cc2)[C@]12C(=O)Nc1ccc(I)cc12` the composite z-score was 0.784.
In the case of `NC(=O)[C@@H]1[C@H]2C(=O)O[C@H](c3ccccc3)[C@H](c3ccccc3)N2[C@H](c2ccc(O)cc2)[C@@]12C(=O)Nc1ccccc12`, the composite z-score was 0.156.
With `CC(C)C[C@@H]1NC(=O)[C@H](C(C)C)NC(=O)[C@@]23C(=O)N[C@@H](Cc4ccccc4)C2[C@H](C)[C@@]2(C)O[C@H]2C3/C=C/CC/C=C/CNC1=O` (stereo not given in full) the composite z-score was 0.229.
With `COC(=O)C(CC#Cc1ccc2c(c1)[C@]1(C(=O)N2)[C@H](c2ccc(OCCO)cc2)N2[C@H](c3ccccc3)[C@H](c3ccccc3)OC(=O)[C@H]2[C@@H]1C(=O)Nc1nc2ccccc2s1)C(=O)OC` the composite z-score was 0.638.
Compound `O=C1NC(=O)C2C1C=CC(C(O)c1cc(C(F)(F)F)cc(C(F)(F)F)c1)N2Nc1ccccn1` (stereo not given) has a composite z-score of 0.574.
In the case of `Cc1ccc(S[C@]2(C(=O)NCCCN(C)C)CC(=O)N(Cc3cc(C(F)(F)F)cc(C(F)(F)F)c3)[C@@H]2c2ccc(CO)cc2I)cc1`, the composite z-score was 0.0799.
Work on `C=C(C(=O)CC[C@@H](OC(=O)c1cccnc1)c1ccccc1OCCO)C(C)C` yielded a composite z-score of 0.486.
`COc1cc(NN2C(C(O)c3ccco3)C=CC3C(=O)N(c4ccccc4)C(=O)C32)cc(OC)c1OC` (stereo not given) showed a composite z-score of 0.0464.
`COC(=O)[C@@]1(Cc2ccc(OC)cc2)[C@H]2c3cc(C(=O)N(C)C)n(CCc4ccccn4)c3C[C@H]2CN1C(=O)c1ccccc1` was tested, and the composite z-score was 0.698.
For `O=C(NC1CC1)[C@@H]1c2ccccc2C(=O)N(Cc2ccccc2Cl)[C@H]1c1ccc(CO)cc1`, the composite z-score was 0.447.
`COC(=O)[C@@]1(Cc2ccc(F)cc2)[C@H]2c3cc(C(=O)N(C)C)n(Cc4ccccc4)c3C[C@H]2CN1C(=O)c1ccccc1` showed a composite z-score of 1.16.
In the case of `O=C1C2C=CC(C(O)CCc3ccccc3)N(Nc3ccccc3F)C2C(=O)N1c1ccccc1` (stereo not given), the composite z-score was 0.548.
For `C=C[C@H](CO[Si](CC)(CC)CC)N(Cc1ccc(OC(C)=O)c(OC)c1)S(=O)(=O)c1ccc(Br)cc1`, the composite z-score was 0.713.
`O=C1O[C@@H](c2ccccc2)[C@@H](c2ccccc2)N2[C@@H](c3ccccc3OCCO)[C@]3(C(=O)Nc4ccc(C#CC5=CCCCC5)cc43)[C@@H](C(=O)N3CCCCCCC3)[C@H]12` was tested, and the composite z-score was 1.64.
`CCOC(=O)[C@H]1C/C=C/C[C@H](C(=O)OCC)C(=O)O[C@H]2[C@@H](OC)O[C@H](CO)[C@@H](OC(=O)c3c(OC)cccc3OC)[C@@H]2OC1=O` gave a composite z-score of 0.0697.
`CCC(CC)C(O)C1C=CC2C(=O)NC(=O)C2N1Nc1ccc(Cl)cc1Cl` (stereo not given) was tested, and the composite z-score was 0.788.
Compound `CCOC(=O)C[C@H]1[C@H](OC(=O)c2ccc(C(=O)c3ccccc3)cc2)[C@@H](NC(=O)c2ccc3ccccc3c2)c2cc(OCCCO)ccc2N1C(=O)Cc1ccc(OC)cc1` has a composite z-score of 0.398.
`COC(=O)[C@@]1(CCC(=O)OC(C)(C)C)N=C(c2ccc(OCCCO)cc2)O[C@H]1c1ccccc1N=[N+]=[N-]` showed a composite z-score of 0.658.
`COC(=O)[C@@]1(Cc2ccc(OC)cc2)[C@H]2c3cc(C(=O)N(C)C)n(Cc4ccccn4)c3C[C@H]2CN1C(=O)c1ccccc1` showed a composite z-score of 1.35.
Compound `CCCC[C@@H]1C[C@H]1[C@@H](NC(=O)c1ccccc1)c1ccc(C(=O)OC)cc1` has a composite z-score of -0.113.
`CCCCCCc1nc(-c2ccc(OC)nc2)cc2c1[Si](C(C)C)(C(C)C)O[C@H]2c1ccccc1` gave a composite z-score of 0.211.
For `COC(=O)C(CC#Cc1ccc2c(c1)[C@]1(C(=O)N2)[C@H](C(=O)Nc2nc3ccccc3s2)[C@H]2C(=O)O[C@H](c3ccccc3)[C@H](c3ccccc3)N2[C@@H]1c1ccccc1OCCO)C(=O)OC`, the composite z-score was 1.29.
With `CN(C)C(=O)[C@@]1(CCS(=O)(=O)c2ccccc2)COC(c2ccc(OCCCO)cc2)=N1` the composite z-score was 0.93.
With `COc1ccc(C#Cc2ccc3c(c2)[C@]2(C(=O)N3)[C@H](C(=O)Nc3nc4ccccc4s3)[C@H]3C(=O)O[C@H](c4ccccc4)[C@H](c4ccccc4)N3[C@@H]2c2ccc(O)cc2)cc1` the composite z-score was 1.18.
Compound `C=C(CC1([C@@H](NP(=O)(c2ccccc2)c2ccccc2)[C@H]2C[C@@H]2CCCC)CC1)c1ccccc1` has a composite z-score of 0.729.
Compound `C=CCN1C(=O)[C@@]2(CC=C)N=C(c3ccc(OCCCO)cc3)O[C@H]2c2ccccc21` has a composite z-score of 0.503.
`CCCC[C@@H]1C[C@H]1[C@@H](NC(=O)c1ccco1)c1ccc(-c2ccccc2)cc1` was tested, and the composite z-score was 0.124.
Compound `C=C(C)[C@@H]1CC=C(C(O)C2C=CC3C(=O)N(C)C(=O)C3N2Nc2ccccc2)CC1` (stereo not given in full) has a composite z-score of 1.18.
`O=C1C2C=CC(C(O)Cc3ccccc3)N(n3cnnc3)C2C(=O)N1Cc1ccccc1` (stereo not given) was tested, and the composite z-score was 1.31.
Work on `C=C(COC)/C(=C/C[C@@H](OC(C)=O)c1ccc(OCCO)cc1)c1cnc2ccccc2c1` yielded a composite z-score of 0.857.
Compound `COCCOC(=O)N1C(=O)[C@@]2(c3cc(C#CCNC(N)=O)ccc31)[C@H](C(=O)N1CCN(c3ncccn3)CC1)[C@H]1C(=O)O[C@H](c3ccccc3)[C@H](c3ccccc3)N1[C@@H]2c1ccc(OCCO)cc1` has a composite z-score of 0.723.
Compound `C=CCOC(=O)[C@@H]1[C@H]2C(=O)O[C@H](c3ccccc3)[C@H](c3ccccc3)N2[C@H](c2ccc(OCCOC(=O)[C@@H]3C[C@@H]4C(=O)NCC(=O)N4[C@@H]3c3ccc(O)cc3)cc2)[C@@]12C(=O)Nc1ccc(I)cc12` has a composite z-score of 0.86.
`CC#CC(=O)Oc1ccccc1C=CC(=O)OCC` was tested, and the composite z-score was 0.0601.
`CCCC[C@@H]1C[C@H]1[C@@H](NC(=O)c1ccco1)c1ccccc1C(F)(F)F` was tested, and the composite z-score was 1.15.

— PubChem BioAssay
